From PMC12864922, “TDP-43 directly inhibits mRNA accumulation in neurites through modulation of mRNA stability”
In all, about 9,900 sequences were measured (“r (bound/input frequency ratio)”: median about 0.7, highest 2% from about 6.5 on). For the sample, the highest values were picked, then their nearest neighbours and some sequences at random.

B1: ENSMUSG00000090935.743|Synj2bp (ssRNA)
RNA: GGGAGUUCUACAGUCCGACGAUCGCUUCGAUAUCCGCAUGCUAAAUACUCCUGGGUAAAAUUUGUAUUAGAAUGGAAAAAAAAAUGAGGGUCAGAAAGGUGAGCUAACUUCAAGUUAGAUACUCCCCUCUAUUUUGGUCUCAAAUUUGUUUUAGUGUGUCCACAACAUGAAAACAUACAAAAACUAUAUUUUAAAAAUCAGUUUACUUUCAUCUUUUCUCUUUAGGCUUUCAAUAAAGACCAGAAGGACUGAUAGACAGCUAGAGAGGAUCGUGUAGGCAUCCAGAUUAGAAUGGAAGAAUCCCUCUUGCGGUCGCACUAGUGUGGAAUUCUCGGGUGUCAAGG
B2: ENSMUSG00000022095.31|Fam160b2|161:165 (ssRNA)
RNA: GGGAGUUCUACAGUCCGACGAUCGCUUCGAUAUCCGCAUGCUACUCUGUCCUCCAUGCCGGGGACUUCAGCUGCAGGACACCUCACCUGUUGACCCCACGAGCUGAGGUUUCAAGGAGGUGCUGGCUCCUAAGGCAGUGGUAUUCUUGGAGCCUUUUAGAGGAGCUAGAGGAUGGCCAGUGAGCGCCUAGAUGCUGCCCUGCAACACAUGCGUGACUAUCUCUGCUAUAUUGUGACCAGGGCCACAACAUGAGACAACUCCAGGGGCCAGGGAGAUGAACUGCUGUCUUUGAGGCUGGCUAAACUCUUGCGGUCGCACUAGUGUGGAAUUCUCGGGUGUCAAGG
B3: ENSMUSG00000042529.39|Kcnj12 (ssRNA)
RNA: GGGAGUUCUACAGUCCGACGAUCGCUUCGAUAUCCGCAUGCUAGUUUUUUCGCAGUAGCUUGGGAAAGUUGGCGGGAGCGUGGAUGGCCAAAAUGACUGGCUCACGGCCUCGGAGGCUGAUGUAUACCCAUGGGCAAGGAGGUGACUUCUUGGGGUAGGGUUGCUCAGGAGUUAGGGACUCUGCUGGAGGCCUUAGGUGCAGGUCCCAGCCCCGGUGGGAGGAGGCUGUGUAUGUACACUUCAUUGGUUUUUAACUUGGGCAAGACUGUUUACAAACAAAAACAAACAAACAAACAAUCAAAACUCUUGCGGUCGCACUAGUGUGGAAUUCUCGGGUGUCAAGG
B4: ENSMUSG00000061578.1488|Ksr2 (ssRNA)
RNA: GGGAGUUCUACAGUCCGACGAUCGCUUCGAUAUCCGCAUGCUAAAUGAAUAUGUGGGUAGAAGGGUGAGUGGGUGGAUGAAUGGAUGGAUAGGUUGGUAGGUUAAUGUAUUCGUGGAUGGGUGAAUGGAUGGAUGGAUAGAUAGAUGGGAAGGUGGAUGGACAGAUGGAUGGAUGGAUAGAUAGAUGGACAGGUGGUUGGUGGAUAAAUGAGUGAAUGAUUAUGUUGAUAGAUAUGUGGGUAGGCUGAAUGGGUGAAUGGAUAGAUCGAUGACUGGAUGGAGGGUGGGUGACUGUAUAGGCAGCUCUUGCGGUCGCACUAGUGUGGAAUUCUCGGGUGUCAAGG
B5: ENSMUSG00000061578.1494|Ksr2 (ssRNA)
RNA: GGGAGUUCUACAGUCCGACGAUCGCUUCGAUAUCCGCAUGCUAAAUGGAUGGAUAGGUUGGUAGGUUAAUGUAUUCGUGGAUGGGUGAAUGGAUGGAUGGAUAGAUAGAUGGGAAGGUGGAUGGACAGAUGGAUGGAUGGAUAGAUAGAUGGACAGGUGGUUGGUGGAUAAAUGAGUGAAUGAUUAUGUUGAUAGAUAUGUGGGUAGGCUGAAUGGGUGAAUGGAUAGAUCGAUGACUGGAUGGAGGGUGGGUGACUGUAUAGGCAGGUGGGUAGGUAGCUGGAUGGGUGGGCGUAUAGAAAGCUCUUGCGGUCGCACUAGUGUGGAAUUCUCGGGUGUCAAGG
B6: ENSMUSG00000061578.1490|Ksr2 (ssRNA)
RNA: GGGAGUUCUACAGUCCGACGAUCGCUUCGAUAUCCGCAUGCUAGGUAGAAGGGUGAGUGGGUGGAUGAAUGGAUGGAUAGGUUGGUAGGUUAAUGUAUUCGUGGAUGGGUGAAUGGAUGGAUGGAUAGAUAGAUGGGAAGGUGGAUGGACAGAUGGAUGGAUGGAUAGAUAGAUGGACAGGUGGUUGGUGGAUAAAUGAGUGAAUGAUUAUGUUGAUAGAUAUGUGGGUAGGCUGAAUGGGUGAAUGGAUAGAUCGAUGACUGGAUGGAGGGUGGGUGACUGUAUAGGCAGGUGGGUAGGUAGCUCUUGCGGUCGCACUAGUGUGGAAUUCUCGGGUGUCAAGG
B7: ENSMUSG00000061578.1489|Ksr2 (ssRNA)
RNA: GGGAGUUCUACAGUCCGACGAUCGCUUCGAUAUCCGCAUGCUAUAUGUGGGUAGAAGGGUGAGUGGGUGGAUGAAUGGAUGGAUAGGUUGGUAGGUUAAUGUAUUCGUGGAUGGGUGAAUGGAUGGAUGGAUAGAUAGAUGGGAAGGUGGAUGGACAGAUGGAUGGAUGGAUAGAUAGAUGGACAGGUGGUUGGUGGAUAAAUGAGUGAAUGAUUAUGUUGAUAGAUAUGUGGGUAGGCUGAAUGGGUGAAUGGAUAGAUCGAUGACUGGAUGGAGGGUGGGUGACUGUAUAGGCAGGUGGGUCUCUUGCGGUCGCACUAGUGUGGAAUUCUCGGGUGUCAAGG
B8: ENSMUSG00000061578.1493|Ksr2 (ssRNA)
RNA: GGGAGUUCUACAGUCCGACGAUCGCUUCGAUAUCCGCAUGCUAUGGAUGAAUGGAUGGAUAGGUUGGUAGGUUAAUGUAUUCGUGGAUGGGUGAAUGGAUGGAUGGAUAGAUAGAUGGGAAGGUGGAUGGACAGAUGGAUGGAUGGAUAGAUAGAUGGACAGGUGGUUGGUGGAUAAAUGAGUGAAUGAUUAUGUUGAUAGAUAUGUGGGUAGGCUGAAUGGGUGAAUGGAUAGAUCGAUGACUGGAUGGAGGGUGGGUGACUGUAUAGGCAGGUGGGUAGGUAGCUGGAUGGGUGGGCGUAUCUCUUGCGGUCGCACUAGUGUGGAAUUCUCGGGUGUCAAGG
B9: ENSMUSG00000061578.1492|Ksr2 (ssRNA)
RNA: GGGAGUUCUACAGUCCGACGAUCGCUUCGAUAUCCGCAUGCUAAGUGGGUGGAUGAAUGGAUGGAUAGGUUGGUAGGUUAAUGUAUUCGUGGAUGGGUGAAUGGAUGGAUGGAUAGAUAGAUGGGAAGGUGGAUGGACAGAUGGAUGGAUGGAUAGAUAGAUGGACAGGUGGUUGGUGGAUAAAUGAGUGAAUGAUUAUGUUGAUAGAUAUGUGGGUAGGCUGAAUGGGUGAAUGGAUAGAUCGAUGACUGGAUGGAGGGUGGGUGACUGUAUAGGCAGGUGGGUAGGUAGCUGGAUGGGUGGCUCUUGCGGUCGCACUAGUGUGGAAUUCUCGGGUGUCAAGG

The binders below were run against TDP-43 (Homo sapiens, UniProt Q13148 1-414) (assay: RNA Bind-n-Seq with designed 260-mer pool; 25 mM Tris-HCl, 150 mM KCl, 3 mM MgCl2, BSA (printed 500 mg/mL), 20 units/mL SUPERase IN; pH not stated; 500 nM RNA pool, 1 h, 4 C; TDP-43 5, 50, 500 nM; high values mean tight binding). Conditions: protein: recombinant; tags: SBP (GST cleaved off with PreScission; pGEX-GST-SBP).
How it was run: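 Recombinant SBP-tagged TDP-43 at 5, 50 or 500 nM was captured on streptavidin beads, then incubated 1 h at 4 °C with 500 nM of an in vitro-transcribed 260-nt 3′ UTR oligo pool in 25 mM Tris-HCl, 150 mM KCl, 3 mM MgCl2, BSA and SUPERase IN. Bound RNA was washed, eluted with biotin, reverse transcribed, PCR-amplified and sequenced. Binding is R, each oligo's mapped-read-normalized abundance in the bound sample divided by its abundance in input. Duplicates used two independent protein batches.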

TDP-43, sequence (Q13148 whole entry): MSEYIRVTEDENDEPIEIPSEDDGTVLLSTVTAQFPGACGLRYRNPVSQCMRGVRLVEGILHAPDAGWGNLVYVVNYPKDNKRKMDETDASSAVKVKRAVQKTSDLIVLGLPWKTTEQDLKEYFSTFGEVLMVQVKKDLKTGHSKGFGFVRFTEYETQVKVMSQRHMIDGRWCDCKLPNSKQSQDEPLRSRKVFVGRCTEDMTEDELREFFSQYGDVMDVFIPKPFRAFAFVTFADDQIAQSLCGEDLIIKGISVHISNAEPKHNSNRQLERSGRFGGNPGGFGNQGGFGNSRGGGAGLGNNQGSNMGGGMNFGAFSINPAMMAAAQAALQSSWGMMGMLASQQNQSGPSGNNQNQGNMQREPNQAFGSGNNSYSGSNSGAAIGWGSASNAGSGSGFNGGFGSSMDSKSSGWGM

Going from B1 to B2, the binding signal rises from 0.123 R (bound/input frequency ratio) to 0.326 R (bound/input frequency ratio).

First: B3
Second: B4
The binding signal of the first is lower: 1.88 R (bound/input frequency ratio) for the first, 5.5 R (bound/input frequency ratio) for the second.

Compared with B5, B6 is higher in binding signal: 5.89 R (bound/input frequency ratio) for the first, 11.2 R (bound/input frequency ratio) for the second.

Compared with B7, B8 is lower in binding signal: 5.83 R (bound/input frequency ratio) for the first, 4.33 R (bound/input frequency ratio) for the second.

With B9 the binding signal was 7.07 R (bound/input frequency ratio).
